# Bioassay records as filed in PubChem.
# Compounds with a hit are over-represented: about 1% of the library has one in this group of screens.
# RN4220 kill: kills Staphylococcus aureus RN4220. inhibition, % (concentration not given with the values). 330,000 compounds, 0.33% hits. S. aureus RN4220 growth, OD600, 16 h; in the data active means inhibition above about 85%
# Sa ugtP lethal: compounds lethal to S. aureus RN4220 ugtP deletion mutant | OD600 growth, 16 h | growth inhibition, % (concentration not given with the values) | 330,000 compounds, 0.54% hits | AID 1259309; in the data active means growth inhibition above about 68%
# PriA SSB inh: blocks PriA binding to SSB C-terminal tail; AID 1272365; AlphaScreen SSBct-PriA binding, biotinylated peptide; inhibition, % at 33 µM; 430,000 compounds, 0.6% hits; in the data active means inhibition mostly above about 37%, no sharp cut-off; inactive means mostly below about 20%
# Hits are given with their value; 0 = inactive; - = not tested or not shown.
SMILES,RN4220 kill,Sa ugtP lethal,PriA SSB inh
Cc1cc(NC(=O)C23CC4CC(CC(C4)C2)C3)n(-c2nc3c(cnn3-c3ccc(F)cc3)c(=O)[nH]2)n1,-,-,0
CCC(C)n1c(=O)c2sccc2n2c(CCCC(=O)N3CCC(C(N)=O)CC3)nnc12 (stereo not drawn),0,0,43
O=C(CN1CCN(Cc2ccccc2)CC1)NC1C2CC3CC(C2)CC1C3 (stereo not drawn),-,-,0
Cc1ccc([C@H]2C(C(=O)O)=CC[C@@H](c3ccc(Cl)cc3)N2S(=O)(=O)c2ccc(C)cc2)cc1,0,0,0
Cc1c(CC(=O)O)c(=O)oc2c(C)c3occ(-c4ccc(Br)cc4)c3cc12,-,-,0
CCc1ccc(S(=O)(=O)Nc2ccc3c(c2)N(C(=O)c2cccs2)CCC3)s1,-,-,0
CCOc1ccc(NC(=O)Cc2csc(Nc3ccc(F)cc3)n2)cc1,-,-,0
COc1ccc(NC(=O)C2C(C=C(Cl)Cl)C2(C)C)cc1 (stereo not drawn),-,-,0
Cc1ccc(C[n+]2c(-c3ccc(C)cc3)cc(-c3ccc(C)cc3)cc2-c2ccc(C)cc2)cc1,101,101,0
Cc1cc(C)n(-c2nc3ccccc3c(=O)n2OC2CCCCC2)n1,0,0,0
COc1ccc2[nH]c3c(N4CC(C)OC(C)C4)ncnc3c2c1 (stereo not drawn),0,0,0
COCCNC(=O)NCCn1nc(-c2ccccn2)c2c1CCCC2,-,-,0
Cc1cc(N2C(=O)C(O)=C(C(=O)c3cc4ccccc4o3)C2c2ccc(OC(C)C)cc2)no1 (stereo not drawn),100,100,0
O=C(Cn1ccc2ccccc21)Nc1cc(N2CCCC2)ncn1,-,-,0
Cc1ccc(Nc2ccc(S(=O)(=O)N3CCOCC3)cc2[N+](=O)[O-])cc1C,0,0,69.5
CCN1CCN(Cc2ccc(NC(=O)c3ccc(C)c(NC(=O)C(=O)c4c[nH]c5ccccc45)c3)cc2C(F)(F)F)CC1,100.7,100.0,0
Cc1cc(C(F)(F)F)nc(CCNC(=O)CN2C(=O)CCC2=O)n1,-,-,0
C/[N+]([O-])=C\c1ccc2ccc3cccnc3c2n1,-,-,153.5
CC(C)Cn1c(=O)c2sccc2n2c(CCCC(=O)NC3CCN(Cc4ccccc4)CC3)nnc12,0,0,0
COc1ccc(C(=O)c2coc(-c3ccccc3C(=O)O)c2C(=O)O)cc1,0,0,0
CCCOc1cccc(C2C(C(=O)c3cc4ccccc4o3)=C(O)C(=O)N2c2cc(C)on2)c1 (stereo not drawn),100,100,0
N#Cc1nccnc1OC1CCC(NC(=O)c2ccccc2F)CC1 (stereo not drawn),-,-,0
O=C(NNC1=C(C(=O)C(F)(F)F)CCC1)c1cccc(O)c1,0,0,0
Cc1ccc(S(=O)(=O)N2[C@@H](c3ccc(C(C)(C)C)cc3)C(C(=O)O)=CC[C@H]2c2ccc(Cl)c(Cl)c2)cc1,99.7,94.5,0
Cc1cc(=O)[nH]c(-n2ncc(C(=O)Nc3cccc(C(F)(F)F)c3)c2C)n1,-,-,0
SMILES,RN4220 kill,Sa ugtP lethal,PriA SSB inh
COC(=O)c1c(NC(=O)c2ccno2)sc2c1CC(C)(C)NC2(C)C,-,-,0
O=[N+]([O-])c1cc(F)c(N2CCCCCC2)cc1N1CCc2ccccc2C1,-,-,55
CCOC(=S)SCC(=O)Nc1nc(-c2ccccc2)cs1,0,0,0
O=[N+]([O-])c1ccc(Sc2nnnn2-c2ccccc2)c(Cl)c1,0,0,45
O=C(Cn1ccc2ccccc21)Nc1cc(N2CCN(Cc3ccccc3)CC2)ncn1,-,-,44.0
Cc1cc(C)n(-c2nc3ccccc3c3nc(C)nn23)n1,0,0,104.2
O=C(C1c2ccccc2Oc2ccccc21)N1CCC(S(=O)(=O)Cc2ccco2)C1 (stereo not drawn),-,-,0
COc1ccc(Cl)cc1S(=O)(=O)Cc1nc(-c2cccc(C)c2)no1,-,-,0
CCOC(=O)c1ccc(Nc2ccnc3c(Cl)cccc23)cc1,-,-,0
Cc1ccn(-c2ccc(Nc3ccc(NC(=O)C4CCCCC4)cc3)nn2)n1,-,-,0
O=[N+]([O-])c1ccc(-[n+]2nc(-c3ccccc3)nn2-c2ccccc2)cc1,0,0,101
CCOC(=S)SCC(=O)Nc1nc(-c2ccc(Br)cc2)cs1,0,98.9,0
CCOC(=O)C(C(N)=NCCO)=C(O)c1ccccc1,-,-,0
Cc1ccn(-c2ccc(Nc3ccc(NC(=O)c4c(F)cccc4F)cc3)nn2)n1,-,-,0
CCOC(=O)N1CCN(S(=O)(=O)c2ccc(C(=O)Nc3nc4c(OC)ccc(C)c4s3)cc2)CC1,-,-,0
CCN1C(=O)N(CC)C(=O)C2(Cc3ccccc3N3CCN(c4ccccc4)CC32)C1=O (stereo not drawn),0,88.5,0
Cn1nccc1C(=O)Nc1nnc(-c2ccc3c(c2)OCO3)o1,-,-,0
COC(=O)CSc1ncc2c(n1)-c1ccccc1N(C)S2(=O)=O,-,-,0
CN(C(=O)CN1CCN(Cc2nc(-c3ccccc3)cs2)CC1)c1ccccc1,-,-,0
CN(C)c1cncc(O[C@H]2CCN(C(=O)CN(C)S(C)(=O)=O)C2)n1,-,-,0
